This note sets out measurements from PubChem BioAssay AID651747 (Johns Hopkins Ion Channel Center, 2012).

The whole screen tested about 2,400 compounds, of which about 950 (40%) were called active.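 Rule for the calls: active = thallium flux ratio, averaged over three wells, more than 5 SD below the buffer control mean; inactive = the rest.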 Not all results are given here.

This assay in a line: nonspecific thallium influx blockers, KCNK3-free cells – cell-based, non-induced KCNK3 line, FluxOR thallium, triplicate, counter-screen for KCNK3 inhibitor project, primary screen (AID 651747).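 For thallium flux ratio (lower = more inhibition): ratio is peak minus trough fluorescence over baseline then normalized to buffer controls.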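 Note: host cells are CHO cells without KCNK3 induction.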 The settings on record: non-induced KCNK3 parental cells, at 10 µM; outcome: FluxOR thallium flux; thallium flux ratio (lower = more inhibition): hits give low values. Background: The purpose of a counterscreen is to sort out artefacts and off-target activity.
For `c1ccc(C(c2ccccc2)N2CCN(Cc3nnnn3C3CCCCC3)CC2)cc1`, the thallium flux ratio (lower = more inhibition) is 0.129 (active).
In the case of `CCC(C)(C)n1nnnc1C(c1cccs1)N1CCN(c2nc3ccccc3s2)CC1` (configuration not stated) it was 0.156 (active).
In the case of `CCn1ncc(Br)c1C(=O)Nc1cc(C)ccc1F` it was “inactive”; in that of `c1ccc2c(NC3C4CC5CC(C4)CC3C5)nc(N3CCOCC3)nc2c1` (configuration not stated), 0.151 (active).
Under `CC[n+]1cc(C)ccc1/C=C/c1ccc(N(C)C)cc1` stands 0.106 (active).
As to `C=CCc1cc(S(=O)(=O)c2ccc(O)c(CC=C)c2)ccc1O`, the thallium flux ratio (lower = more inhibition) was 0.155 (active).
Under `S=C(Nc1cccc(Br)c1)N1CCn2cccc2C1c1cccnc1` (configuration not stated) stands “inactive”.
In the case of `O=C(Nn1c(SCc2ccc([N+](=O)[O-])cc2)nc2ccccc2c1=O)c1ccc(F)cc1` it was 0.136 (active).
In the case of `O=C(Oc1ccc(Br)cc1C(=S)N1CCOCC1)c1cccc([N+](=O)[O-])c1`, the thallium flux ratio (lower = more inhibition) entry is “inactive”.
In the case of `Cc1nc(N2CCOCC2)c2c(C)c(C(=O)Nc3ccc(C(F)(F)F)cc3)sc2n1` it was 0.152 (active); in that of `C=CCSc1nsc(NC(=O)Nc2cccc(C(C)=O)c2)n1`, “inactive”.
Turning to `C=CCN(N=Nc1cccc([N+](=O)[O-])c1)c1cccc([N+](=O)[O-])c1`, the thallium flux ratio (lower = more inhibition) result was “inactive”.
Consider `CC(=O)Nc1cccc(OCC(=O)/C=C2\N(C)c3ccccc3C2(C)C)c1`, for which the thallium flux ratio (lower = more inhibition) result is “inactive”.
Under `Cc1cc(C)c(C#N)c(SCc2ccc3c(c2)OCO3)n1` stands 0.115 (active); under `FC(F)(F)c1cc(-c2ccco2)nc(NCc2ccc(Cl)cc2)n1`, 0.148 (active); under `Cc1nc(N2CCN(c3ccccn3)CC2)c2c(C)c(C(=O)Nc3ccc(F)cc3)sc2n1`, “inactive”.
Under `Cc1nc(N2CCN(c3ccccn3)CC2)c2c(C)c(C(=O)Nc3ccc(F)c(Cl)c3)sc2n1` stands “inactive”; under `[O-][n+]1ccc(OCc2ccccc2)cc1`, “inactive”; under `CCCc1cc(C(=O)N2CCCC(CO)(CCCc3ccccc3)C2)n(C)n1` (configuration not stated), 0.152 (active).
For `CSc1nccc(NC(=O)c2ccc(C(C)(C)C)cc2)n1`, the thallium flux ratio (lower = more inhibition) result is “inactive”.
Under `COc1ccc(C2Nc3ccccc3C(=O)N2Cc2ccccc2)cc1Cn1nnc2ccccc21` (configuration not stated) stands 0.144 (active).
For `O=C(CSc1nc(Nc2ccccc2)nc(N2CCOCC2)n1)Nc1cc(Cl)ccc1O`, the thallium flux ratio (lower = more inhibition) is 0.137 (active).
Under `Cc1cc(NC(=O)Nc2ccc(Cl)cc2)n(-c2ccccc2)n1` stands “inactive”; under `CN1CCc2ccccc2C1Cc1ccccc1NC(=O)c1sc2ccccc2c1Cl` (configuration not stated), 0.143 (active).
In the case of `O=C1c2ccccc2C2=Nc3ccccc3SC(c3ccccc3F)C12` (configuration not stated) it was 0.125 (active).
In the case of `COc1cc(Cl)c(S(=O)(=O)N2CCN(Cc3ccc4c(c3)OCO4)CC2)cc1Cl` it was “inactive”.
As to `COc1cc(C(=O)Nc2oc(-c3ccccc3)c(-c3ccccc3)c2C#N)cc(OC)c1OC`, the thallium flux ratio (lower = more inhibition) result is “inactive”.
Under `O=C(NCCc1c[nH]c2ccccc12)c1cccc(Br)c1` stands 0.159 (active); under `CS/C(=C\C(=O)c1ccco1)Nc1ccccc1Cl`, 0.154 (active); under `O=C(N/N=C/c1sc(N2CCCCC2)nc1-c1cccs1)c1cccnc1`, 0.155 (active).
In the case of `CCCC(=O)Nc1ccc(Cl)c(NC(=O)c2ccc(Br)o2)c1`, the thallium flux ratio (lower = more inhibition) entry is “inactive”.
Under `COc1cccc(CN(C)CC(O)COC(c2ccccc2)c2ccccc2C)c1` (configuration not stated) stands 0.146 (active); under `COc1ccc(CCNC(=O)c2ccccc2OCc2ccccc2)cc1`, 0.153 (active).
In the case of `COc1cccc(C(=O)NCCSc2ccc(Br)cc2)c1` it was “inactive”; in that of `CCCCC(=O)Nc1ccccc1N1CCN(c2ccc(F)cc2)CC1`, “inactive”.
For `FC(F)(F)c1cccc(NC(=S)Nc2cccc(Cl)c2)c1`, the thallium flux ratio (lower = more inhibition) was 0.128 (active).
In the case of `CC(Sc1nc2ccccc2c(=O)n1Cc1ccco1)C(=O)c1ccccc1` (configuration not stated) it was “inactive”.
Under `CCCCCCCCCCCCN1C(=O)CSC1c1cccnc1` (configuration not stated) stands 0.148 (active).
Under `Cc1cccc(-c2nc3ccc(C(=O)NCCN4CCN(C)CC4)cc3nc2-c2cccc(C)c2)c1` stands 0.106 (active); under `COc1ccc(-c2nc(CCNC(=O)c3ccc(Br)o3)cs2)cc1`, “inactive”; under `C=CCSc1nnc(N2C(=O)C(O)=C(C(=O)c3ccco3)C2c2ccc(F)cc2)s1` (configuration not stated), 0.101 (active).
For the compound `COc1ccc(S(=O)(=O)NCCCCOc2ccc(Cl)cc2)cc1`, the thallium flux ratio (lower = more inhibition) is 0.135 (active).
For the compound `COc1ccc(Cl)cc1NC(=O)C(C)N1CCc2ccccc21` (configuration not stated), the thallium flux ratio (lower = more inhibition) entry was “inactive”.
In the case of `COC(=O)c1ccc(COC(=O)C2CCN(S(=O)(=O)c3c(Cl)cccc3Cl)CC2)o1` it was “inactive”; in that of `CN(CCC(=O)Nc1cc(S(=O)(=O)N(C)C)ccc1Cl)CC(=O)Nc1ccc(F)cc1`, 0.159 (active).
In the case of `COc1ccc2c(c1)C(c1cccs1)=NNC(c1cccnc1)=N2` it was “inactive”; in that of `N#Cc1ccc(S(=O)(=O)NCC(=O)OCC(=O)NCCc2ccccc2)cc1`, “inactive”.
In the case of `CCc1nc(SCC(=O)NNC(=O)c2ccc(C)cc2)c2ccccc2n1` it was “inactive”; in that of `Oc1ccc(/C=N/Nc2nc(-c3ccccc3F)nc3ccccc23)c(O)c1`, 0.143 (active); in that of `Cc1ccc(NC(=O)COC(=O)CNC(=O)c2ccc(Cl)cc2Cl)cc1S(=O)(=O)N1CCOCC1`, “inactive”.
As for `Cc1cc(C)c(S(=O)(=O)c2ccccc2)c(OC(=O)c2c(F)cccc2Cl)n1`, the thallium flux ratio (lower = more inhibition) result was “inactive”.
Regarding `N#Cc1nc(Cc2cccc3ccccc23)oc1NCc1ccc2c(c1)OCO2`, the thallium flux ratio (lower = more inhibition) was 0.152 (active).
Under `CC(C)c1ccccc1OCC(O)CN(CC(O)COc1cccc2ccccc12)C(C)C` (configuration not stated) stands “inactive”; under `CSc1nnc2c(n1)OC(c1ccsc1)N(C(C)=O)c1ccccc1-2` (configuration not stated), “inactive”; under `CC(Oc1cccc(NC(=O)c2cccs2)c1)C(=O)c1ccccc1` (configuration not stated), “inactive”.
Under `COc1cccc(CNc2nc(C(F)(F)F)nc3ccccc23)c1` stands 0.111 (active); under `C=CCN(C(=O)c1cc(C)cc(C)c1)C1(C(=O)Nc2ccccc2)CCN(C(C)C)CC1`, “inactive”.
